# Reference: PubChem BioAssay (Tox21)
# Values joined by “and” are separate entries in the source; they are usually repeats but may differ in a detail not shown here. Identical values can stand only once. Inconclusive results are not listed. A call without a number means that no potency is given here. Active and inactive are the calls of the source. Unless noted, the call rests on the fitted dose curve; in most records, active means well fitted curve in the direction sought with a large enough effect in the repeat runs; inconclusive means weak or mixed curves; inactive means no such curve, though single readings can be large; an effect the other way counts as inactive or inconclusive.
# What was measured:
# [1] = qHTS assay to identify small molecule antagonists of the estrogen related receptor (ERR) signaling pathway from Tox21 library - cell viability counter screen (AID 1224834); further: nearly all actives have a fitted effect of over 30% in size; further: potency means the concentration at half of the fitted maximal effect
# Procedure, shortened: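 Multiplexed viability counter screen in ERR cells: 17.5 h compound exposure at 37 C, CellTiter-Fluor added, 30 min at 37 C/5% CO2, fluorescence read.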
# [2] = biological target: Luciferin 4-monooxygenase (Photinus pyralis) (UniProt P08659); assay: qHTS assay to identify small molecule inhibitors of firefly luciferase (AID 1224835); further: series mostly up to about 120 µM; nearly all actives have a fitted effect of over 25% in size
# Procedure, shortened: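 Biochemical qHTS: compounds run as interplate titrations against purified firefly enzyme, with D-luciferin and ATP each at its KM concentration. Light output recorded by CCD imaging.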
# [3] = qHTS assay to identify small molecule agonists of the constitutive androstane receptor (CAR) signaling pathway - cell viability counter screen (AID 1224836); further: series mostly up to about 92 µM; nearly all actives have a fitted effect of over 45% in size
# Procedure, shortened: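 HepG2-CYP2B6-hCAR, 2500 cells/well, 4 h pre-incubation; cpd 15 conc + PK11195 0.75 uM final; 23 h, 37 C/5% CO2; CellTiter-Fluor, fluorescence.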
# [4] = qHTS assay to identify small molecule antagonists of the constitutive androstane receptor (CAR) signaling pathway - cell viability counter screen (AID 1224837); further: series mostly up to about 92 µM; nearly all actives have a fitted effect of over 45% in size
# Procedure, shortened: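 Read-out: CellTiter-Fluor fluorescence after 23 hr at 37 C/5% CO2. Cells: HepG2 double-stable for hCAR and CYP2B6-2.2kb. Compounds tested at 15 concentrations in the presence of CITCO, final concentration 50 nM.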
# [5] = biological target: Nuclear receptor subfamily 1 group I member 3 (Homo sapiens) (UniProt Q14994); assay: qHTS assay to identify small molecule antagonists of the constitutive androstane receptor (CAR) signaling pathway (AID 1224838);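 further: HepG2 cells stably expressing hCAR with CYP2B6 luciferase reporter stimulated by CITCO; nearly all actives have a fitted effect of over 40% in size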
# Procedure, shortened: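 Read-out: ONE-Glo luciferase luminescence after 30 min at room temperature. HepG2-CYP2B6-hCAR double-stable cells, compounds in 15-point titration plus 50 nM CITCO final, 24 h at 37 C/5% CO2.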
# [6] = biological target: Nuclear receptor subfamily 1 group I member 3 (Homo sapiens) (UniProt Q14994); assay: qHTS assay to identify small molecule agonists of the constitutive androstane receptor (CAR) signaling pathway (AID 1224839); further: nearly all actives have a fitted effect of over 15% in size; further: potency means the concentration at half of the fitted maximal effect
# Procedure, shortened: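 HepG2-CYP2B6-hCAR cells, 2500/well, 4 h pre-incubation; compounds 15 conc.; PK11195 0.75 uM final; 24 h, 37 C/5% CO2; ONE-Glo luciferase read.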
# [7] = qHTS assay to identify small molecule antagonists of the estrogen related receptor signaling pathway with the pleiotropic PPARgamma coactivator (PGC) from Tox21 10K library - cell viability counter screen (AID 1224840; active means well fitted cell-killing curve with a large enough effect in the repeat runs, not every such curve was filed as active; further: nearly all actives have a fitted effect of over 40% in size)
# Procedure, shortened: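 Fluorescence read-out of CellTiter-Fluor viability reagent, added after cells had been exposed to compound in DMSO for 17.5 h at 37 C; 30 min development at 37 C/5% CO2. Cells: PGC/ERR line, 2,000/well.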
# [8] = qHTS assay to identify small molecule antagonists of the estrogen related receptor signaling pathway with the pleiotropic PPARgamma coactivator (PGC) from Tox21 10K library (AID 1224841; call rule not given here; further: actives are mostly falling curves and most rising ones were filed inactive; nearly all actives have a fitted effect of over 50% in size; further: potency means the concentration at half of the fitted maximal effect)
# Procedure, shortened: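 Luminescence read-out (One-Glo luciferase reagent, 30 min at room temperature) from PGC/ERR cells exposed to DMSO-dissolved test compounds for 18 h at 37 C; cells, 2,000 per well, had been preincubated 6 h before compound transfer.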
# [9] = qHTS assay to identify small molecule agonists of the estrogen related receptor signaling pathway with the pleiotropic PPARgamma coactivator (PGC) from Tox21 10K library (AID 1224842); further: nearly all actives have a fitted effect of over 15% in size; further: potency means the concentration at half of the fitted maximal effect
# Procedure, shortened: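 PGC/ERR reporter cell line, 2,000 cells per well, incubated 6 h at 37 C before 23 nL compound in DMSO was added. After 18 h at 37 C, One-Glo luminescence read following 30 min at room temperature.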
# Nuclear receptor subfamily 1 group I member 3 (Homo sapiens), sequence (Q14994 whole entry, looked up): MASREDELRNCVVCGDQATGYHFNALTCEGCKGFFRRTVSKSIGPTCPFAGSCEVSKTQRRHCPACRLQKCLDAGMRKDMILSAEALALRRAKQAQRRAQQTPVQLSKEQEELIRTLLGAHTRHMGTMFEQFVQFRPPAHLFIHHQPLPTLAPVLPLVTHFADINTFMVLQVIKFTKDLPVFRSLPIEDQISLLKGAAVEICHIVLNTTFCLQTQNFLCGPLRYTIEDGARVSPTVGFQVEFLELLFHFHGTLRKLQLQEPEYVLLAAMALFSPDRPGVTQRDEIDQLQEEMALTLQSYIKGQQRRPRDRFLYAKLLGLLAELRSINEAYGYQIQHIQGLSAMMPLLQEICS
# Luciferin 4-monooxygenase (Photinus pyralis), sequence (P08659 whole entry, looked up): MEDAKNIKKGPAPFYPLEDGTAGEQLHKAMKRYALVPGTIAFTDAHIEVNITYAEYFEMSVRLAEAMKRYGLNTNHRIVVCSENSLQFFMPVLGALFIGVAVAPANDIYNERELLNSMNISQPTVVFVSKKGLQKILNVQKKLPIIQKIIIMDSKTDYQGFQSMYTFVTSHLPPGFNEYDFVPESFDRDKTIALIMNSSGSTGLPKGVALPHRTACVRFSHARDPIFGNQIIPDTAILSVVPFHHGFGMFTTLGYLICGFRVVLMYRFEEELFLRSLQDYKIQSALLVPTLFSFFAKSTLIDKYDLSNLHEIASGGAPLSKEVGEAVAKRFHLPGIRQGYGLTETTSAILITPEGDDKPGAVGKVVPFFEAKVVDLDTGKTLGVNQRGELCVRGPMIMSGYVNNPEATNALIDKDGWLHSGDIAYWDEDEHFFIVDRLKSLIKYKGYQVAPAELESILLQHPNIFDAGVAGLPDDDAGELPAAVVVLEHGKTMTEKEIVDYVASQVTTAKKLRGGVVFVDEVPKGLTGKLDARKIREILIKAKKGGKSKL
SMILES,Potency [1],Potency [2],Potency [3],Potency [4],Potency [5],Potency [6],Potency [7],Potency [8],Potency [9]
COP(=S)(Oc1cc(Cl)c(Br)cc1Cl)c1ccccc1 (centres undefined),inactive,inactive,inactive,inactive,inactive,30.6 µM (active),inactive,54.5 µM (active),inactive
O=C(NC(=O)c1c(F)cccc1F)Nc1cc(Cl)c(Oc2ncc(C(F)(F)F)cc2Cl)c(Cl)c1,inactive,inactive,inactive,inactive,inactive,inactive,inactive,,
CC(Cl)Cl,inactive,inactive,inactive,inactive,inactive,inactive,inactive,,inactive
CCCCCCCCCC(=O)O[C@H]1CC[C@H]2[C@@H]3CCC4=CC(=O)CC[C@@H]4[C@H]3CC[C@]12C,inactive,inactive,inactive,inactive,inactive,inactive,inactive,,
COc1nn(C(=O)NS(=O)(=O)c2ccccc2OC(F)(F)F)c(=O)n1C,inactive,inactive,inactive,inactive,inactive,inactive,,,inactive
CCOP(=S)(OCC)Oc1nc(Cl)c(Cl)cc1Cl,inactive,inactive,inactive,inactive,inactive,27.4 µM (active) and 30.6 µM (active),inactive,,
C[C@H]1CNCCc2ccc(Cl)cc21,inactive,inactive,inactive,inactive,inactive,inactive,inactive,inactive,inactive
COC(=O)C(Br)CBr (centres undefined),inactive,inactive,inactive,inactive,inactive,inactive,inactive,,inactive
O=C(CBr)Nc1ccc(Cl)cc1C(=O)c1ccccc1F,inactive,inactive,inactive,inactive,inactive,26.6 µM (active),inactive,inactive,inactive
CC(=O)CCC(C)=O,inactive,inactive,inactive,inactive,inactive,inactive,inactive,,
O=C1c2ccccc2C(=O)C1C(=O)C(c1ccccc1)c1ccccc1,inactive,inactive,inactive,inactive,inactive,inactive,inactive,,inactive
C/C=C/C=O,inactive,inactive,inactive,inactive,inactive,inactive,inactive,,
CC(C)(Cl)[N+](=O)[O-],inactive,inactive,inactive,inactive,inactive,inactive,inactive,,inactive
CCCN(CC1CC1)c1c([N+](=O)[O-])cc(C(F)(F)F)cc1[N+](=O)[O-],inactive,inactive,inactive,inactive,,,inactive,,
COc1cc(CC(C)N)cc2c1OCO2 (centres undefined),inactive,inactive,inactive,inactive,,inactive,inactive,inactive,inactive
CC(=O)C(C)(C)C,inactive,inactive,inactive,inactive,,inactive,inactive,inactive,inactive
Cl/C=C\Cl,inactive,inactive,inactive,inactive,,,inactive,,
C=CCOC(C)=O,inactive,inactive,inactive,inactive,,,inactive,,
CCOS(C)(=O)=O,inactive,inactive,inactive,inactive,,,inactive,,
O=[N+]([O-])c1ccccc1CCl,inactive,inactive,inactive,inactive,,inactive,,,
[CH3][Sn]([CH3])([Cl])[Cl],62.1 µM (active),inactive,inactive,inactive,,inactive,,69.7 µM (active) and 43.3 µM (active),inactive
CCCN(CCCl)c1c([N+](=O)[O-])cc(C(F)(F)F)cc1[N+](=O)[O-],inactive,inactive,inactive,inactive,inactive,,,inactive,inactive
Sc1ccccc1Cl,inactive,inactive,inactive,inactive,,inactive,inactive,inactive,inactive
CCCCNP(N)(N)=S,inactive,inactive,inactive,inactive,,,inactive,,
CC1C(=O)C[C@]2(C(C)C)C[C@H]12 (some centres undefined),inactive,inactive,inactive,inactive,,,inactive,,
BrCCCCBr,inactive,inactive,inactive,inactive,,,inactive,,
O=C(O)C(F)(F)C(F)(F)C(F)(F)C(F)(F)C(F)(F)C(F)(F)C(F)(F)C(F)(F)C(F)(F)C(F)(F)F,inactive,inactive,inactive,inactive,inactive,,inactive,inactive,57.9 µM (active)
NC(=O)C(Cl)(Cl)Cl,inactive,inactive,inactive,inactive,,inactive,inactive,,
COC(C)(C)CCC[C@H](C)C/C=C/C(C)=C/C(=O)OC(C)C,inactive,inactive,inactive,inactive,,inactive,,,inactive
CCOc1ccc(C(C)(C)COCc2cccc(Oc3ccccc3)c2)cc1,inactive,inactive,inactive,inactive,,6.11 µM (active),,,
